Experimental data as given in the supplement of paper PMC10849652.
The full data set covers some 8,800 targets. This sample favours those with a hit. About 0.5% of all pairs of compound and target were hits.

Tests used:
Experiment in all cases: log2 fold change, soluble protein after heating vs DMSO (PISA); higher = thermal stabilisation; K562 lysate, 10 uM; active = over 0.2 and 3.5 SD of the protein, either way, in both replicates (recomputed)
[1] = compound: C=CC(=O)N1CCC[C@@H](n2nc(-c3ccc(Oc4ccccc4)cc3)c3c(N)ncnc32)C1 [ibrutinib]
Procedure, shortened: (§1)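 A 30 min treatment with 10 μM compound was applied to crude K562 extract at 1 mg/mL protein in PBS pH 7.4 with 1 mM MgCl2. Heating for 3 min spanned 48°C-58°C, after which aliquots were pooled, adjusted to 0.5% NP-40 at 4°C and spun at 21,000xg for 90 min. TMTpro 16plex LC-MS/MS of the supernatant, with channel sums equalised, gave values recorded as log-two fold change in thermal stability against solvent controls, from duplicates.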

[2] = compound: CC(=O)c1cnc2ccc(-c3cc(Cl)c(O)c(Cl)c3)nc2c1N[C@H]1CC[C@H](CN(C)C)CC1
Procedure, shortened: as §1

[3] = compound: CC(C)(C)Cn1c(N)nc2ccc(-c3[nH]c(C(C)(C)C)nc3-c3ccc(F)cc3)nc21 [ralimetinib]
Procedure, shortened: as §1

[4] = compound: CC(C)(O)CC(=O)NCCn1ccc2ncnc(Nc3ccc(Oc4cccc(C(F)(F)F)c4)c(Cl)c3)c21
Procedure, shortened: as §1

[5] = compound: CC(C)C1=C2N=C(C=C(N2N=C1)NCC3=CC=CC=C3)NCCCCCCN
Procedure, shortened: as §1

[6] = compound: CC1=C(C(CC(=O)N1)C2=CC=C(C=C2)C(F)(F)F)C(=O)NC3=C(C=C4C(=C3)C=NN4)F
Procedure, shortened: as §1

[7] = compound: CC1=C(C2=C(C=C1)C(=O)C3=CC=CC=C3N2CCCN)C
Procedure, shortened: as §1

[8] = compound: CC1=C(C=C(C=C1)NC(=O)C2=CC(=CC=C2)C(C)(C)C#N)NC3=CC4=C(C=C3)N=CN(C4=O)C
Procedure, shortened: as §1

[9] = compound: CC1=C(C=C(C=C1)NC(=O)C2=CC(=CC=C2)N(C)C)NC(=O)C3=CC=C(C=C3)O
Procedure, shortened: as §1

[10] = compound: CC1=CC=C(C=C1)SC2=C3C=C(SC3=CN=C2)C(=O)N
Procedure, shortened: as §1

[11] = compound: CCCS(=O)(=O)Nc1ccc(F)c(C(=O)c2c[nH]c3ncc(-c4ccc(Cl)cc4)cc23)c1F [vemurafenib]
Procedure, shortened: as §1

[12] = compound: CCCS(=O)(=O)Nc1ccc(F)c(C(=O)c2c[nH]c3ncc(Cl)cc23)c1F
Procedure, shortened: as §1

[13] = compound: CCN(CCCOc1ccc2c(Nc3cc(CC(=O)Nc4cccc(F)c4)[nH]n3)ncnc2c1)CCOP(=O)(O)O [barasertib]
Procedure, shortened: as §1

[14] = compound: CC[C@@H]1C(=O)N(C)c2cnc(Nc3ccc(C(=O)NC4CCN(C)CC4)cc3OC)nc2N1C1CCCC1
Procedure, shortened: as §1

[15] = compound: CC[C@@H]1C(=O)N(C)c2cnc(Nc3ccc(C(=O)N[C@H]4CC[C@H](N5CCN(CC6CC6)CC5)CC4)cc3OC)nc2N1C(C)C [volasertib]
Procedure, shortened: as §1

[16] = compound: CCn1c(C(=O)N(C2CC2)C2CC2)cc2c3c(ncn3C)c(Nc3cc(C)n(C)n3)nc21
Procedure, shortened: as §1

[17] = compound: CCn1cc(-c2ccnc3[nH]c(-c4cccc(CN(C)C)c4)cc23)c(-c2ccc(NC(=O)N(C)C)cc2)n1
Procedure, shortened: as §1

[18] = compound: CN1CCC(CNc2ccc3ncc(-c4cccc(OC(F)(F)F)c4)n3n2)CC1
Procedure, shortened: as §1

[19] = compound: CN1CCN(CCOc2cc(OC3CCOCC3)c3c(Nc4c(Cl)ccc5c4OCO5)ncnc3c2)CC1 [saracatinib]
Procedure, shortened: as §1

[20] = compound: CN1CCN(c2nc(C3=C(c4c[nH]c5ccccc45)C(=O)NC3=O)c3ccccc3n2)CC1 [sotrastaurin]
Procedure, shortened: as §1

Measured: log2 fold change

ORC3 isoform 2 (UniProt Q9UBD5)
inactive: [1] -0.034 | [2] 0.007 | [3] 0.034 | [4] -0.05 | [5] 0.008 | [6] 0.048 | [7] -0.036 | [8] 0.003 | [9] 0.029 | [10] -0.012 | [11] 0.016 | [12] -0.008 | [13] 0.022 | [14] -0.036 | [15] -0.059 | [16] -0.006 | [17] -0.063 | [18] -0.018 | [19] -0.001 | [20] 0.027

NOSIP (UniProt Q9Y314)
inactive: [1] 0.028 | [2] 0.037 | [3] 0 | [4] 0.009 | [5] -0.014 | [6] -0.009 | [7] 0 | [8] 0.047 | [9] 0.027 | [10] -0.009 | [11] -0.008 | [12] 0.034 | [13] 0.012 | [14] 0.017 | [15] -0.035 | [16] -0.005 | [17] -0.013 | [18] 0.016 | [19] 0.008 | [20] -0.014

NEBL isoform 2 (UniProt O76041)
inactive: [1] -0.04 | [2] 0.015 | [3] -0.038 | [4] 0.027 | [5] 0.027 | [6] -0.012 | [7] -0.028 | [8] 0 | [9] 0.011 | [10] -0.013 | [11] 0.014 | [12] 0.009 | [13] -0.078 | [14] 0.02 | [15] 0.051 | [16] -0.041 | [17] -0.108 | [18] 0.084 | [19] 0.023 | [20] -0.039

NFATC1 (UniProt O95644)
inactive: [1] 0.011 | [2] 0.06 | [3] -0.004 | [4] -0.067 | [5] -0.038 | [6] 0.031 | [7] -0.047 | [8] 0.094 | [9] -0.015 | [10] -0.052 | [11] 0.004 | [12] 0.058 | [13] -0.015 | [14] 0.001 | [15] 0 | [16] 0.007 | [17] -0.118 | [18] 0.064 | [19] 0.042 | [20] 0

NUDT5 (UniProt Q9UKK9)
inactive: [1] 0.059 | [2] -0.008 | [3] -0.047 | [4] -0.05 | [5] -0.047 | [6] -0.007 | [7] -0.002 | [8] 0.006 | [9] -0.014 | [10] -0.042 | [11] -0.019 | [12] -0.001 | [13] -0.042 | [14] 0.043 | [15] 0.015 | [16] -0.054 | [17] -0.267 | [19] -0.022 | [20] 0.034
active: [18] 0.27

NADK2 (UniProt Q4G0N4)
inactive: [1] -0.017 | [2] -0.006 | [3] 0.005 | [4] -0.03 | [5] -0.02 | [6] -0.007 | [7] 0.008 | [8] 0.024 | [9] 0.023 | [10] 0.042 | [11] 0.024 | [12] -0.013 | [13] 0.034 | [14] 0.078 | [15] 0.008 | [16] -0.016 | [17] -0.019 | [18] 0.02 | [19] -0.035 | [20] -0.036

NCOR2 (UniProt C9J0Q5)
inactive: [1] -0.002 | [2] -0.001 | [3] -0.026 | [4] -0.056 | [5] -0.034 | [6] 0.046 | [7] 0.022 | [8] -0.064 | [9] -0.014 | [10] -0.04 | [11] 0.006 | [12] 0.021 | [13] 0.024 | [14] 0.009 | [15] 0.009 | [16] 0.056 | [17] 0.019 | [18] 0.036 | [19] -0.026 | [20] 0.032

MRPS12 (UniProt O15235)
inactive: [1] -0.003 | [2] -0.008 | [3] 0.011 | [4] -0.067 | [5] 0.007 | [6] -0.004 | [7] -0.138 | [8] 0.003 | [9] -0.028 | [10] -0.02 | [11] 0.062 | [12] 0.035 | [13] 0.003 | [14] 0.045 | [15] 0.011 | [16] 0.001 | [17] -0.038 | [18] 0.001 | [19] 0.016 | [20] 0.028

MRPL58 (UniProt Q14197)
inactive: [1] 0.025 | [2] 0.032 | [3] -0.022 | [4] 0.006 | [5] -0.013 | [6] 0.089 | [7] -0.034 | [8] -0.035 | [9] 0.032 | [10] 0.053 | [11] 0.104 | [12] -0.017 | [13] 0.033 | [14] -0.033 | [15] -0.043 | [16] 0.004 | [17] 0.148 | [18] -0.151 | [19] 0.04 | [20] 0.019

OGFR (UniProt Q9NZT2)
inactive: [1] -0.012 | [2] 0.02 | [3] 0.007 | [4] -0.011 | [5] -0.008 | [6] 0.001 | [7] -0.016 | [8] -0.027 | [9] -0.003 | [10] 0.002 | [11] -0.033 | [12] 0.025 | [13] 0.003 | [14] -0.012 | [15] -0.067 | [16] 0.004 | [17] 0.12 | [18] -0.039 | [19] 0.022 | [20] 0.053

MRPL51 (UniProt Q4U2R6)
inactive: [1] 0.02 | [2] -0.005 | [3] 0.048 | [4] 0.011 | [5] -0.038 | [6] 0.066 | [7] 0.006 | [8] -0.062 | [9] 0.051 | [10] 0.017 | [11] 0.032 | [12] 0.028 | [13] 0 | [14] -0.044 | [15] 0.022 | [16] 0.038 | [17] -0.309 | [18] 0.16 | [19] 0.02 | [20] 0.008

NFATC2 (UniProt Q13469)
Chain of UniProt Q13469 (Q13469 whole entry, looked up): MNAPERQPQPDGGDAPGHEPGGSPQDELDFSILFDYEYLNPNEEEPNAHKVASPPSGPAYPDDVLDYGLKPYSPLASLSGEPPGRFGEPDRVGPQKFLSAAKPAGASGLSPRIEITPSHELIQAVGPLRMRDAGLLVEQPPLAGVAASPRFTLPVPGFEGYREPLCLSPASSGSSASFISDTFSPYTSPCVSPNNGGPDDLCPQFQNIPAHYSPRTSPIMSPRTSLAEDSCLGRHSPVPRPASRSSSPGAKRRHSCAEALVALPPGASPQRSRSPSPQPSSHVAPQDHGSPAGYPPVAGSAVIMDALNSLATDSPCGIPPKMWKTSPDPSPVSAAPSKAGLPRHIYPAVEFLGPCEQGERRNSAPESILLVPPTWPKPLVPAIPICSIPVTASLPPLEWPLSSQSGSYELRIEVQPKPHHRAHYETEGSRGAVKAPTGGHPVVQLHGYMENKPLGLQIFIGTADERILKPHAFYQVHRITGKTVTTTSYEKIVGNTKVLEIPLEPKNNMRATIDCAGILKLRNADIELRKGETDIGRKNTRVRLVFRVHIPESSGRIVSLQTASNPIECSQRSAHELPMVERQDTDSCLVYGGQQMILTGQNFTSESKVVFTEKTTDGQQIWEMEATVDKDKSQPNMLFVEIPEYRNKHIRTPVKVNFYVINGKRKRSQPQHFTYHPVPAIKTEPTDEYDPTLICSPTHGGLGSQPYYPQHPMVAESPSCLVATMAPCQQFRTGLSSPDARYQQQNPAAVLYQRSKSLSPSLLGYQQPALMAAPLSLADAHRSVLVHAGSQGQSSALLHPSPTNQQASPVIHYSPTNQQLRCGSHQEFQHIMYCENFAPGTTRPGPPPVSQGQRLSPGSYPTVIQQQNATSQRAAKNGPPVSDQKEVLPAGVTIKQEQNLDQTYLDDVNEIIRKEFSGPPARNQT
inactive: [1] 0.012 | [2] 0.039 | [3] -0.022 | [4] -0.061 | [5] 0.026 | [6] 0.004 | [7] -0.018 | [8] -0.026 | [9] 0.033 | [10] -0.031 | [11] -0.029 | [12] 0.032 | [13] 0.011 | [14] 0.03 | [15] -0.069 | [16] -0.006 | [17] 0.011 | [18] -0.002 | [19] 0.014 | [20] -0.016

OGT (UniProt O15294)
Chain of UniProt O15294 (O15294 whole entry, looked up): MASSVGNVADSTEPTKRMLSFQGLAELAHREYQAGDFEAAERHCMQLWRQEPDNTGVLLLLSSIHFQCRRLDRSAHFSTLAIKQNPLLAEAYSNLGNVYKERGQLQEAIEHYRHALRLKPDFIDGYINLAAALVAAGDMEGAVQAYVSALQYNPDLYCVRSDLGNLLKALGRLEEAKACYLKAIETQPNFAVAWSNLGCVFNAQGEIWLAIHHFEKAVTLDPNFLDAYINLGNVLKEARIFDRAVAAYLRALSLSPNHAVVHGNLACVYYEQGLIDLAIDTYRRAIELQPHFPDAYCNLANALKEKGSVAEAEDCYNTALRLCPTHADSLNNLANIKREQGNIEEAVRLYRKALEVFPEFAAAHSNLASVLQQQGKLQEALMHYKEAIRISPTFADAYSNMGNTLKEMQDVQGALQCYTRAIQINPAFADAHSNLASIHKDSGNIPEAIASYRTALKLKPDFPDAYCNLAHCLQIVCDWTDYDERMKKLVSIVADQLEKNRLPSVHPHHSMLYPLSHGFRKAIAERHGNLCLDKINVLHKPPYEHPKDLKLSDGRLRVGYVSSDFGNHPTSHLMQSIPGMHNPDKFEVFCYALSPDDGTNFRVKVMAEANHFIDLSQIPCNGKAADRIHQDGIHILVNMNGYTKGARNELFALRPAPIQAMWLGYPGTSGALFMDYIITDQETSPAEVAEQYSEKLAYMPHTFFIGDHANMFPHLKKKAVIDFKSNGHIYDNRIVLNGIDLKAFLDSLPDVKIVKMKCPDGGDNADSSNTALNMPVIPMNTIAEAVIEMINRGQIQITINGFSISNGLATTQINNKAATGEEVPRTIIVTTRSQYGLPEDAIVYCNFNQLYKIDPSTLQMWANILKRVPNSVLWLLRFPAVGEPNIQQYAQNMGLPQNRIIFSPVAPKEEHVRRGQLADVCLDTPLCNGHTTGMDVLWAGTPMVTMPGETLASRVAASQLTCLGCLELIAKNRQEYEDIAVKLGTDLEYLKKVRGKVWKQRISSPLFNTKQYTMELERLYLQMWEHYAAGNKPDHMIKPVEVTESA
inactive: [1] -0.035 | [2] -0.024 | [3] 0.021 | [4] 0.023 | [5] -0.007 | [6] -0.009 | [7] -0.026 | [8] -0.014 | [9] 0.032 | [10] -0.005 | [11] 0.012 | [12] 0.015 | [13] 0.031 | [14] -0.003 | [15] -0.058 | [16] 0.036 | [17] -0.002 | [18] -0.021 | [19] 0.011 | [20] 0.018

NDUFA4 (UniProt O00483)
Chain of UniProt O00483 (O00483 whole entry, looked up): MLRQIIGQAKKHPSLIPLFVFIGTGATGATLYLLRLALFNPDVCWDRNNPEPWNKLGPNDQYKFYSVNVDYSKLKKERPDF
inactive: [1] 0.007 | [2] 0.199 | [3] 0.022 | [4] 0.03 | [5] -0.068 | [6] -0.045 | [7] -0.036 | [8] -0.058 | [9] 0.009 | [10] -0.199 | [11] -0.009 | [12] 0.245 | [13] 0.058 | [14] 0.011 | [15] 0.122 | [16] 0.085 | [17] 0.067 | [18] -0.134 | [19] 0.018 | [20] -0.063

PAIP2 (UniProt Q9BPZ3)
Chain of UniProt Q9BPZ3 (Q9BPZ3 whole entry, looked up): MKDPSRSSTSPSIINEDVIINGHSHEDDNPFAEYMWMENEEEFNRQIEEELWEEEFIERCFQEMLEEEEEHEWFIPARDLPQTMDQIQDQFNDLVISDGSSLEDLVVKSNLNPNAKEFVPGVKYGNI
inactive: [1] 0.145 | [2] 0.012 | [3] -0.05 | [4] -0.006 | [5] 0.006 | [6] 0.015 | [7] 0.028 | [8] 0.01 | [9] -0.003 | [10] -0.008 | [11] 0 | [12] -0.013 | [14] 0.039 | [15] -0.018 | [16] 0.02 | [17] -0.043 | [18] -0.001 | [19] -0.081 | [20] -0.073
active: [13] 0.272

NBEAL2 (UniProt Q6ZNJ1)
Chain of UniProt Q6ZNJ1 (Q6ZNJ1 whole entry, looked up): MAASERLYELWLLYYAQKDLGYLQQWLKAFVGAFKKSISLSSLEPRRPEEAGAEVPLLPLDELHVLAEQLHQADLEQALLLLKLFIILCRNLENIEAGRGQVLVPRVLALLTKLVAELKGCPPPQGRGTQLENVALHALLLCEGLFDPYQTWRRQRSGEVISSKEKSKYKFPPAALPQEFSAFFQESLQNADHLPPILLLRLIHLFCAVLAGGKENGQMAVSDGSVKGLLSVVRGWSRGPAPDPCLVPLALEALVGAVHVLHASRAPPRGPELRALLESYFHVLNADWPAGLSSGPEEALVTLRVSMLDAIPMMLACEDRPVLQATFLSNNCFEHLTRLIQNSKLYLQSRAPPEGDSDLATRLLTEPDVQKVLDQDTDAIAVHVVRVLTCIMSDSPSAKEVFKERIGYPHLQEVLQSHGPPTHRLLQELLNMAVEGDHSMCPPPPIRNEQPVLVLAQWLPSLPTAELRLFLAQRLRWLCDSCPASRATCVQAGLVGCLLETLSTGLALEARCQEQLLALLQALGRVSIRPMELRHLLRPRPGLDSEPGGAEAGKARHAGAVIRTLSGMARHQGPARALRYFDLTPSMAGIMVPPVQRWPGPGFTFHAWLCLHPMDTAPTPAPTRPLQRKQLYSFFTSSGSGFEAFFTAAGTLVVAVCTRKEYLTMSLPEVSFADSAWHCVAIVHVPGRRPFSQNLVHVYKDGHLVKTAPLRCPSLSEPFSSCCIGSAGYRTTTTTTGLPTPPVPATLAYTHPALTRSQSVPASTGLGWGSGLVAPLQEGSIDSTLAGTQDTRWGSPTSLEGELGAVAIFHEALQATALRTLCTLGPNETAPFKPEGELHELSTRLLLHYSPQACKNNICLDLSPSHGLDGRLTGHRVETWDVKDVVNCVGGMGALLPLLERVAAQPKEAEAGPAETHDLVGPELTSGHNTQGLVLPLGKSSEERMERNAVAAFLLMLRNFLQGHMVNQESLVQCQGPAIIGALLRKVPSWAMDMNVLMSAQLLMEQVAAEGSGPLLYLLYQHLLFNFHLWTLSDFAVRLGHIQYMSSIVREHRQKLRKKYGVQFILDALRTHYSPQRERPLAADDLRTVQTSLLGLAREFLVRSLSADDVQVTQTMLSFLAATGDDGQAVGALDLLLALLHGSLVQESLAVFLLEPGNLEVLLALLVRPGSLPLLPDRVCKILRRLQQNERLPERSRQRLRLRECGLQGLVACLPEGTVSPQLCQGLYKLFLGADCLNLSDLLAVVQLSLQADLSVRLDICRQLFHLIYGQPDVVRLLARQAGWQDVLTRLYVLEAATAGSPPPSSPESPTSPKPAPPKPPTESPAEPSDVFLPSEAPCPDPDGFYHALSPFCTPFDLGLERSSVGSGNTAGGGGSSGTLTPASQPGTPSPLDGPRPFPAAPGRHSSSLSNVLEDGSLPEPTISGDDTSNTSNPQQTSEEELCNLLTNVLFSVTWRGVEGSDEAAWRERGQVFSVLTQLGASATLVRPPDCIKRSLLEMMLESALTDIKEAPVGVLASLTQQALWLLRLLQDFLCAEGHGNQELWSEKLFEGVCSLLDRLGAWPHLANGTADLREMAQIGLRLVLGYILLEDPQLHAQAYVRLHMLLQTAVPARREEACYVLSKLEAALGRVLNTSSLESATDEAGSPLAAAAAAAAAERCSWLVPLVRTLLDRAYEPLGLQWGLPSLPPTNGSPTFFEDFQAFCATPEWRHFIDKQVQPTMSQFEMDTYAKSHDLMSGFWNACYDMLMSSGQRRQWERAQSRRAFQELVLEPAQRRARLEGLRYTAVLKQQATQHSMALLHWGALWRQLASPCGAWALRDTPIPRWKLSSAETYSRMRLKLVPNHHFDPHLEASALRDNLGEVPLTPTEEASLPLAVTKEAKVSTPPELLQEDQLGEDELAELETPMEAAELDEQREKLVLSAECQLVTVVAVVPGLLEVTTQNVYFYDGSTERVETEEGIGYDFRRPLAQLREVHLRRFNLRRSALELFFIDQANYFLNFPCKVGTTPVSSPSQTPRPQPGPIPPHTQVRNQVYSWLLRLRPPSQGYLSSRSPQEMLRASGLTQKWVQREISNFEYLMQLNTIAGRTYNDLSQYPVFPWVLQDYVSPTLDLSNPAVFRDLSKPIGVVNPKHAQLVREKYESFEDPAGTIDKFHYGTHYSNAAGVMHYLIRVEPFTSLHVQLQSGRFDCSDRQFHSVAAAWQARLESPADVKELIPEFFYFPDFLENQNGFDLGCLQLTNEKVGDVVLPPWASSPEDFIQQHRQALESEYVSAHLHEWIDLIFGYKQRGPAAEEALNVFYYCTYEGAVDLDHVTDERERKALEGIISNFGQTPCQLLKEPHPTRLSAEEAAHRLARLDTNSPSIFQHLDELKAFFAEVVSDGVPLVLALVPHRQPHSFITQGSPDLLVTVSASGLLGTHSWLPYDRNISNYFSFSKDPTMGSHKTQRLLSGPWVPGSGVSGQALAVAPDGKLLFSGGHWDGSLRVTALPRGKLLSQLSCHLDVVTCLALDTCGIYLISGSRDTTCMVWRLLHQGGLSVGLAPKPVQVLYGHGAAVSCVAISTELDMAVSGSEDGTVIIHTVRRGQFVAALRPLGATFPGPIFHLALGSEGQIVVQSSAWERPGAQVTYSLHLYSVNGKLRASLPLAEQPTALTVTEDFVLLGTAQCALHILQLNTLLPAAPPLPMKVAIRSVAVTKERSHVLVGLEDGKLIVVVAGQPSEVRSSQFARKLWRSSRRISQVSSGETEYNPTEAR
inactive: [1] -0.048 | [2] 0.011 | [3] 0.023 | [4] -0.047 | [5] 0.003 | [6] 0.036 | [7] -0.011 | [8] 0.047 | [9] 0.06 | [10] -0.013 | [11] -0.047 | [12] 0.021 | [13] 0.045 | [14] -0.053 | [15] -0.128 | [16] 0.01 | [17] 0.013 | [18] -0.037 | [19] 0.013 | [20] 0
